Compound activity deposited in PubChem by several laboratories.
Compounds with a hit are over-represented: about 4.8% of the library has one in this group of screens.
tim23-1 inh: tim23-1 yeast growth inhibition | hit rate 1.3% among 330,000 | S. cerevisiae tim23-1 growth, BacTiter-Glo luminescence, 24 h | inhibition, % at 20 µM;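 active = growth inhibition of the mutant yeast at or above 50%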;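 note: temperature-sensitive mutant grown at 25 °C; plate controls were DMSO-treated mutant yeast for no effect and medium wells lacking yeast for full effect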
SKKanGAS inh: inhibitors of SKKanGAS S. pyogenes growth in kanamycin (SK-promoter or general growth effect); BacTiter-Glo, 6 h; inhibition, % at 7.5 µM; hit rate 1.3% among 300,000; AID 1662;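 active = mean replicate score, as percent of positive control median, at least 50; inconclusive = mean below 50 but one replicate at or above 50; inactive = mean and every replicate below 50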;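 note: strain carries kanamycin resistance gene driven by streptokinase promoter and grows in 40 µg/ml kanamycin; loss of luminescence reflects streptokinase promoter inhibition or plain growth inhibition; 0% = median of DMSO wells and 100% = positive control at its reference dose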
NALP1 yeast inh: NALP1 inhibition; S. cerevisiae NALP1/ASC/caspase-1 growth, X-gal OD620, 72 h; inhibition, % at 10 µM; hit rate 0.61% among 280,000; in the data active = inhibition mostly above about 24%, no sharp cut-off; inactive = mostly below about 32%
PfHsp90 set2: inhibits growth of yeast expressing Plasmodium falciparum Hsp90 | S. cerevisiae expressing PfHsp90, BacTiter-Glo ATP, 48 h; yeast lacking PDR1 and PDR3 efflux regulators | inhibition, % at 9.4 µM | hit rate 0.32% among 310,000 | AID 504621;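 active = every replicate shows inhibition above about 80%, whatever the replicate mean, limit read from the data; inconclusive = mean inhibition reaches the set limit but some replicate falls short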;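 note: 0% = DMSO neutral controls and 100% = 20 µM radicicol positive controls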
TIM10 inh: TIM10 yeast growth inhibition; S. cerevisiae TIM10 strain growth, BacTiter-Glo luminescence, 24 h; inhibition, % at 10 µM; hit rate 1.4% among 330,000; AID 463195;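 active = inhibition of 40% or more at the single tested concentration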;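 note: wild-type TIM10 isogenic control strain grown at permissive 25 °C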
tim10-1 inh: inhibits growth of tim10-1 mutant yeast. inhibition, % at 20 µM. S. cerevisiae tim10-1 ts strain growth, BacTiter-Glo, 24 h. AID 463190. hit rate 2.2% among 330,000;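 active = inhibition of at least 40%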;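 note: mutant grown at 25 °C; 0% = DMSO wells with yeast and 100% = wells holding no yeast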
tim23-1 conf: tim23-1 yeast growth inhibition, confirmed; shares compounds with tim23-1 inh; S. cerevisiae tim23-1 growth, BacTiter-Glo luminescence, 24 h; inhibition, % at 20 µM; hit rate 83% among 4,400; AID 463218;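 active = inhibition above about 39% in either of two replicate wells at 20 µM, limit read from the data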;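 note: temperature-sensitive tim23-1 mutant grown at 25 °C; 0% = DMSO wells with yeast and 100% = medium wells without yeast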
* hit, by the source's call; ? = inconclusive; . = no result given.

SMILES	tim23-1 inh	SKKanGAS inh	NALP1 yeast inh	PfHsp90 set2	TIM10 inh	tim10-1 inh	tim23-1 conf
Cc1ccc(Cn2c(O)c(N=O)c3ccccc32)cc1	26	10	1	16	16	31	.
O=C(Nc1cc(Cl)ccc1Cl)c1ccco1	17	3	13	45	-6	9	.
Cc1ccc(CN(C)C(=O)C2CCC(=O)N(CCc3ccccc3)C2)o1 (stereo unspecified)	2	0	7	11	10	3	.
CCc1ccc(C(=O)/C=C/Nc2ccc(S(=O)(=O)Nc3onc(C)c3C)cc2)cc1	28	26	6	-2	21	10	.
Cc1c(NS(=O)(=O)c2cccs2)cccc1-c1nc2cccnc2s1	59*	-2	-2	4	28	33	56*
O=C1NN=C(c2ccc(Cl)cc2)CC1c1cccc(Br)c1 (stereo unspecified)	53*	-5	14	-26	12	36	59*
O=C(CSc1nccc(=O)[nH]1)c1cc2ccccc2o1	13	5	7	1	17	-9	.
CC(C)OCCCN1C(=O)c2ccccc2C1C(=O)NC1CCCCC1 (stereo unspecified)	4	0	-1	2	10	6	.
CN(C)CCCNC(=O)C(=O)Nc1cc2c3c(c1)CC(=O)N3CCC2	-2	-1	11	20	0	-4	.
CC(C)N(C(=O)CN(C#N)c1nc(N(C)C)nc(N(C)C)n1)c1ccccc1	-1	0	8	13	-8	8	.
COc1ccccc1C1CC(=O)Oc2cc(C)c(Br)c(C)c21 (stereo unspecified)	60*	.	.	-12	13	33	42*
O=C(Nc1ccc(N2CCCC2)c(Cl)c1)c1ccc([N+](=O)[O-])o1	.	.	8	0	.	.	.
CCOc1ccc(S(=O)(=O)Nc2cccc(C)c2)c2cccnc12	22	1	-2	-23	8	9	.
O=C1/C(=C/c2cccs2)N=C(c2cccs2)N1Nc1ccccc1	57*	-5	13	-8	30	23	51*
O=C(Nc1ccc(Cl)cc1)c1cccs1	61*	3	.	-3	37	-5	59*
CCc1ccc(OCC(=O)N2CCN(c3ccccn3)CC2)c(Br)c1	53*	-5	6	-13	26	37	38
CCCC(NC(=S)NCC1CCCO1)C12CC3CC(CC(C3)C1)C2 (stereo unspecified)	51*	?	-14	-47	37	39	51*
O=C(NCCN1CCOCC1)c1ccccc1N1C(=O)[C@@H]2Cc3c([nH]c4ccccc34)C(c3ccc(F)cc3)N2C1=O (stereo partly specified)	1	1	0	34	5	-3	.
C/C(=N\NC(=O)c1ccc(O)cc1O)c1cccnc1	-8	9	-63	9	12	-7	.
Cc1ccn2c(NC(=O)c3ccccc3)c(-c3ccccc3)nc2c1	17	-10	1	-2	2	2	.
O=C(NCC(=O)N(c1cnc2ccccc2c1)C(C(=O)NC1CCCC1)c1ccncc1)c1ccco1 (stereo unspecified)	68*	0	-63	4	13	2	9
O=C1ON=C(c2ccccc2)/C1=C\c1ccco1	29	-1	-4	-4	27	26	.
Oc1ccc(-c2csc(Nc3ccccn3)n2)c(O)c1	72*	1	3	-26	10	26	54*
CCOC(=O)c1cn(Cc2ccc(Br)cc2)nn1	16	-5	24	.	6	25	.
CC(C)(C)c1nnc(N/N=C/c2ccccc2O)n(N)c1=O	62*	24	9	-22	37	34	47*
SMILES	tim23-1 inh	SKKanGAS inh	NALP1 yeast inh	PfHsp90 set2	TIM10 inh	tim10-1 inh	tim23-1 conf
c1ccc(CSc2ncn(-c3ccccc3)n2)cc1	21	18	12	0	-4	22	.
Cc1ccc2[nH]cc(C(=O)CCl)c2c1	58*	11	20	-25	36	13	66*
O=C(Cn1ncc2c1-c1ccccc1OC2)Nc1nc2ccccc2s1	62*	-3	12	-4	27	12	57*
CCCn1nnc(NC(=O)c2sc3ccccc3c2Cl)n1	53*	-10	27	8	22	19	42*
C/C(=N\NC(=S)NCc1ccccc1)c1cccs1	38	14	2	-19	28	15	.
COC(=O)Nc1ccc(S(=O)(=O)N(C)C)cc1	-15	-1	5	7	-8	7	.
COc1ccccc1[C@H]1C(c2ccccc2)=NN(c2ccccc2)[C@@H]1CO	50*	.	.	-6	11	21	39*
COc1cc(/C=C/[N+](=O)[O-])ccc1OC(=O)c1cc2ccccc2oc1=O	80*	1	-13	106*	25	21	73*
N#C/C(=C\c1ccc(O)cc1)c1nc2ccccc2o1	54*	-13	-5	10	36	33	61*
O=C(N/N=C/c1ccccc1)c1c(O)c2ccccc2[nH]c1=O	73*	20	7	18	11	-31	10
NC(=S)N/N=C/c1coc2ccc(O)cc2c1=O	-14	2	4	17	4	2	.
COc1ccc(OC)c2c1sc(=NC(=O)C(C)C)n2C	53*	3	-1	8	24	31	47*
Cc1ccc2nc(NC(=O)COC(=O)c3cccnc3)sc2c1	53*	.	.	.	31	-15	60*
S=c1[nH]nc(C2CCCCC2)n1/N=C/c1ccc(Cl)cc1	63*	5	4	1	40	35	30
O=C1[C@H](Oc2ccccc2)[C@@H](c2ccccc2)N1c1ccncc1	62*	.	.	8	19	29	32
CN(NC(=O)c1ccc(Cl)cc1)c1ncc(C(F)(F)F)cc1Cl	18	-4	8	-13	9	8	.
O=C(N/N=C/c1cccc(F)c1)c1csc2c1CCCC2	63*	1	-16	1	25	30	62*
CCOc1ccc(-c2cccc(NC(=O)c3ccco3)c2)nn1	54*	39	.	-18	-24	13	14
Brc1ccccc1OCCN1CCOCC1	4	3	9	6	-3	-14	.
O=C(/C=C/N1CCOCC1)c1ccc(-c2ccccc2)cc1	52*	18	4	106*	36	1	25
